HTR2A ag: activates the mouse 5-HT2A serotonin receptor | activation, % at 7.6 µM | P35363 | CHO-K1 mHTR2A beta-arrestin complementation, luminescence; percent of 30 µM serotonin response | 0.66% of 360,000 active;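 active means activation above a run cutoff, the mean activation of all tested compounds plus 3 SD, cut at about 14% in these data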
Target sequence (P35363 whole entry, looked up): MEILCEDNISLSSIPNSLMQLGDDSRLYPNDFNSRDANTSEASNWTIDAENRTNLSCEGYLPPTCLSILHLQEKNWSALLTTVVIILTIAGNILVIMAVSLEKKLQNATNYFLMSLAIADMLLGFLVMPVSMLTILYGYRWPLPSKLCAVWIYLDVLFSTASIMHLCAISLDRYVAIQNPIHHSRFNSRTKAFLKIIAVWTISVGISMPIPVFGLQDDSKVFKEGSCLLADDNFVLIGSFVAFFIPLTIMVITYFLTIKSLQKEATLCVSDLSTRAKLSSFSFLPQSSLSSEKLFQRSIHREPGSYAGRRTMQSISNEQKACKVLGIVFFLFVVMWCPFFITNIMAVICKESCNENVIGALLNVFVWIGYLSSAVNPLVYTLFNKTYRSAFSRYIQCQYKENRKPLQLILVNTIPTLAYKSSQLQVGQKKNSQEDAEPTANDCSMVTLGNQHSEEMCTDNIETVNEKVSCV
HTR5A inv ctr: HTR5A inverse agonism, opioid heterodimer counter-screen; P47898; HTR5A cell line, luminescence; inhibition, % at 9.3 µM; 0.083% of 340,000 active; AID 504634; in the data active means inhibition mostly above about 23%, no sharp cut-off; inactive means mostly below about 18%
HTR5A ag: activates human HTR5A in OPRM1-OPRD1 agonist counter-screen; 0.61% of 340,000 active; P47898; activation, % at 9.3 µM; HTR5A agonist assay, luminescence, cell-based; in the data active means activation mostly above about 9.5%, no sharp cut-off; inactive means mostly below about 7.6%
MOR-DOR inv ag-1: inverse agonists of human mu-delta opioid receptor heterodimerization; inhibition, % at 9.3 µM; 0.21% of 340,000 active; cell-based MOR-DOR heterodimer luminescence, inverse agonism; P35372+P41143; AID 504357; in the data active means inhibition above about 22%, passing the limit was not always enough
MOR-DOR ag-1: agonists of human mu-delta opioid receptor heterodimerization. P35372+P41143. cells, OPRM1-OPRD1 heterodimerization, luminescence. activation, % at 9.3 µM. 0.3% of 340,000 active. AID 504326; in the data active means activation above about 18%
MOR-DOR inv ag-2: counter-screen for HTR5A inverse agonists: OPRM1-OPRD1 heterodimerization inverse agonism | shares compounds with HTR5A inv ctr | U2OS counter-screen cells, complementation luminescence | inhibition, % at 9.3 µM | 190 tested, under 10 active | AID 504912
HTR5A inv conf: confirmation of human HTR5A inverse agonists. HTR5A-expressing cells, inverse agonism, luminescence. shares compounds with HTR5A inv ctr. inhibition, % at 9.3 µM. AID 504916. 190 tested, under 10 active
MOR-DOR ag-2: promotes OPRM1-OPRD1 heterodimerization in HTR5A counter-screen. shares compounds with HTR5A ag. U2OS counter-screen cells, complementation luminescence, 3 h. activation, % at 9.3 µM. 13% of 800 active; in the data active means activation above about 18%
HTR5A ag confirm: confirmation of human HTR5A agonists | 17% of 800 active | activation, % at 9.3 µM | shares compounds with HTR5A ag | HTR5A agonist cell assay, luminescence; in the data active means activation above about 17%
Hits are given with their value; n = inactive; x = no result given. Hits are enriched below; roughly 1.6% of the tested compounds scored in any of these assays. Unless noted, how the calls were made is not given here.

SMILES	HTR2A ag	HTR5A inv ctr	HTR5A ag	MOR-DOR inv ag-1	MOR-DOR ag-1	MOR-DOR inv ag-2	HTR5A inv conf	others
O=C(CNc1ccc(F)cc1)N/N=C1\CCCc2ccccc21	n	n	15.9	n	n	x	x	MOR-DOR ag-2=n;HTR5A ag confirm=17.1
CSc1ccc(/C=N/n2c(Cc3ccc(Br)cc3)n[nH]c2=S)cc1	n	32.4	n	n	n	n	n
CC(C)(C)C(=O)NC(=S)NNC(=O)C(c1ccccc1)c1ccccc1	n	44.6	n	n	n	n	n
Clc1ccc(CNc2ncnc3[nH]ncc23)c(Cl)c1	n	n	n	n	n	x	x
S=c1[nH]cc(-c2ccc(Cl)cc2)n1Cc1ccccc1	n	30.8	n	n	n	n	n
O=C(Nc1cccc(-n2cnnn2)c1)C1CCCN(Cc2cccc(C(F)(F)F)c2)C1 (stereo not drawn)	n	n	n	n	n	x	x
Cc1cnc(NC(=O)C(C)N2CCN(C)CC2)s1 (stereo not drawn)	n	n	n	n	n	x	x
COc1ccc(CC(=O)Nc2cccc(-c3nnc(-c4ccccc4)o3)c2)cc1OC	n	n	16.2	n	n	x	x	MOR-DOR ag-2=n;HTR5A ag confirm=n
Cc1ccc(NC(=O)C2CCN(c3ncnc4sc(C)c(C)c34)CC2)cc1S(=O)(=O)N(C)C	n	n	19.5	n	n	x	x	MOR-DOR ag-2=n;HTR5A ag confirm=n
C/C(=N\OCC(=O)Nc1c(C)cc(C)cc1C)c1ccc2c(c1)OCCO2	n	n	n	n	n	x	x
CCOc1cc(/C=C2\CCC/C(=C\c3cc(Cl)c(O)c(OCC)c3)C2=O)cc(Cl)c1O	n	46.1	n	n	n	n	n
CCN(C(=O)Cn1nc(C(=O)O)c2ccccc2c1=O)C1CCCCC1	n	n	n	n	n	x	x
OC(COc1ccc(Cl)cc1)CN1CCN(c2ccccn2)CC1 (stereo not drawn)	n	n	n	n	n	x	x
O=Cc1cn(-c2ccccc2)nc1-c1ccc(F)cc1	n	n	n	n	n	x	x
CC(C)(C)NC(=O)CN(C(=O)CCC(=O)Nc1nccs1)c1ccc(F)cc1	n	n	n	n	n	x	x
Cc1cc(C(=O)NNC(=O)Nc2ccc(Cl)cc2)no1	n	x	x	x	x	x	x
O=C(ONC1=NCCCCC1)c1ccc(Cl)cc1	n	n	25.3	n	n	x	x	MOR-DOR ag-2=n;HTR5A ag confirm=n
Fc1ccc(NC(=S)N2CCN(c3cccc(C(F)(F)F)c3)CC2)cc1	n	n	n	n	n	x	x
Cc1cc(O)c(NC(=S)NC(=O)c2ccc(-c3ccc(Cl)cc3)o2)cc1C	n	64.8	n	n	n	n	n
CCc1ccccc1Oc1nc(NC(C)C)nc2ccsc12	n	x	x	x	x	x	x
CC(C)NC(=O)c1cnc(N2CCN(c3ccccn3)CC2)c2ccccc12	n	44.2	n	n	n	n	n
Cc1cccc(OCCN2C(=O)c3ccccc3C2=O)c1	n	n	n	n	n	x	x
CCOC(=O)c1c(-c2ccc(C)cc2)csc1NC(=O)c1cc2ccccc2oc1=O	n	n	17.8	n	n	x	x	MOR-DOR ag-2=n;HTR5A ag confirm=n
COC(=O)[C@@]12C[C@@H](CC(=O)NCc3ccc(OC)c(OC)c3)C(=O)N(Cc3ccccc3)C1=CCC(C)(C)C2	n	x	x	x	x	x	x
O=C(NN1C(=O)/C(=C/c2ccc(O)c(O)c2)SC1=S)c1ccccc1	n	30.7	n	n	n	n	n
SMILES	HTR2A ag	HTR5A inv ctr	HTR5A ag	MOR-DOR inv ag-1	MOR-DOR ag-1	MOR-DOR inv ag-2	HTR5A inv conf	others
CC(C)Oc1cccc(C(=O)C2CCCN(C(=O)CCn3cnnn3)C2)c1 (stereo not drawn)	n	n	n	n	n	x	x
CCOc1cccc(N2CCN(CCNC(=O)Nc3ccc(C)cc3)CC2)c1C	n	n	15.4	n	n	x	x	MOR-DOR ag-2=n;HTR5A ag confirm=20.2
COc1ccccc1-c1nnc(NC(=O)CCS(=O)(=O)c2ccccc2)o1	n	39.5	n	n	n	n	n
CC1(C)CN(c2ccc(C(=O)c3ccccc3)cc2)C1=O	n	n	n	n	n	x	x
COCCN(C(=O)COC(=O)c1ccc(C)o1)c1c(N)n(Cc2ccccc2)c(=O)[nH]c1=O	n	n	n	n	n	x	x
N#Cc1ccc(C(=O)N2CCN(c3ncccn3)CC2)cc1	n	n	n	n	n	x	x
COCCN(C(=O)COC(=O)c1cc(C)oc1C)c1c(N)n(Cc2ccccc2)c(=O)[nH]c1=O	n	64.9	n	n	n	n	n
CN1CCc2cc(Cl)c(O)cc2[C@@H](c2ccccc2)C1	n	n	n	n	n	x	x
O=C(N/N=C/c1ccc(OCc2ccc(F)cc2)cc1)c1ccccc1	n	n	n	n	n	x	x
CCOC(=O)C1=C(C)NC(=O)NC1c1ccc(-c2ccccc2F)o1 (stereo not drawn)	n	n	n	n	n	x	x
O=C(/C=C/c1ccc([N+](=O)[O-])cc1)N1CCN(Cc2ccccc2)CC1	n	n	n	n	n	x	x
Cc1ccc(C(=O)NN2C(=O)/C(=C/c3cn(C)c4ccccc34)SC2=S)cc1	n	n	n	n	n	x	x
CN(C)C(=O)c1cc2cc(Br)ccc2s1	n	n	n	n	n	x	x
O=C(CSC1=N/C(=C/c2ccc(Cl)c(Cl)c2)C(=O)N1c1ccccc1F)NC1CC1	n	37.2	n	n	n	n	n
COc1ccc(NC(=O)NCCN2CCN(c3cccc(Cl)c3)CC2)cc1	n	n	19.2	n	n	x	x	MOR-DOR ag-2=n;HTR5A ag confirm=23.2
N/C(=N\OC(=O)CCN1C(=O)c2ccccc2C1=O)c1ccccn1	n	47.1	n	n	n	n	n
C=CCn1c(SCC(=O)c2ccc(OC)cc2)nnc1-c1ccc2c(c1)OCO2	n	n	n	n	n	x	x
OC1CCN(c2ncnc3nc[nH]c23)CC1	n	n	n	n	n	x	x
FC(F)Oc1ccc(/C=N/n2c(Cc3ccc(Br)cc3)n[nH]c2=S)cc1	n	n	n	n	n	x	x
CC(C)Oc1cccc(C(=O)N/N=C/c2ccoc2)c1	n	n	n	n	n	x	x
COc1ccc(N(C(=O)c2cnccn2)C(C(=O)NC2CCCCC2)c2ccc(Cl)cc2)cc1 (stereo not drawn)	n	n	n	n	n	x	x
O=C1c2cccc3c(O)ccc(c23)C(=O)N1Cc1ccccc1	n	n	17.0	n	n	x	x	MOR-DOR ag-2=19.8;HTR5A ag confirm=n
Oc1c(C(Nc2ccccn2)c2cccnc2)cc(Cl)c2cccnc12 (stereo not drawn)	n	53.7	n	n	n	55.5	76.7
FC(F)Oc1ccccc1NC(=S)NCCc1ccccc1	n	45.2	n	n	n	n	n
O=[N+]([O-])c1cccc(C=NNc2ccc3ccccc3n2)c1O	n	35.3	n	n	n	n	46.8
O=C(CCCCCN1C(=O)c2cccc3cccc(c23)C1=O)NCCCO	n	31.6	n	n	n	n	n
CC(C)C[C@@H](CO)N1CCN(Cc2cccnc2)CCC1=O	n	28.5	n	n	n	n	n
CC1CCCN(C(=O)C2CCN(S(=O)(=O)c3cccc4nsnc34)CC2)C1 (stereo not drawn)	n	n	n	n	n	x	x

Source: PubChem
